Measured values: PubChem BioAssay
Active and inactive are the calls of the source.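 Rule for the calls, unless noted: active = inhibition above the hit cutoff set in the earlier primary screen (cut at about 27% in these data); inactive = the rest.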

Key:
[1] = target: Protein phosphatase methylesterase 1 (Homo sapiens) (UniProt Q9Y570); test: PME-1 inhibitor activity retest, confirmation, biochemical, fluorescence polarization, FP-Rh probe, triplicate (AID 2171); settings: recombinant PME-1, FP-Rh probe fluorescence polarization; at 5.9 µM; stronger effect = higher value;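 note: 0% = enzyme with DMSO and 100% = wells lacking PME-1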
Chain of Protein phosphatase methylesterase 1 (Homo sapiens) (Q9Y570 whole entry, looked up, the tested form may be a part): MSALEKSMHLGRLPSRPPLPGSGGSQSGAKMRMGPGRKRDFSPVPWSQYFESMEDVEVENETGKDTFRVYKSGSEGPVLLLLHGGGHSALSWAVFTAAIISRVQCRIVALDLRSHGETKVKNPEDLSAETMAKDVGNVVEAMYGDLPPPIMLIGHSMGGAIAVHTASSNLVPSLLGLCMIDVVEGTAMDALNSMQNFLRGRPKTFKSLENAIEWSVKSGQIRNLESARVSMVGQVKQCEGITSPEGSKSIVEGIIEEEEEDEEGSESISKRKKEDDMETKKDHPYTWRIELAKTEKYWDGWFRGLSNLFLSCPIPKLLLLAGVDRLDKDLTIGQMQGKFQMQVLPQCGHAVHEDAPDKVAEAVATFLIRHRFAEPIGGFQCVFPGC

[2] = target: Nuclear receptor coactivator 3 (Homo sapiens) (UniProt Q9Y6Q9); test: SRC3 coactivator transcriptional activity inhibitors, confirmation, cell-based, luminescence, quadruplicate (AID 588792;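 active = mean inhibition over 43.08%, the solvent-only control mean plus 3 SD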;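 note: 0% = DMSO treated cells and 100% = gossypol at 36 µM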); settings: HEK293 GAL4-SRC3 luciferase reporter, at 3.6 µM, stronger effect = higher value
Chain of Nuclear receptor coactivator 3 (Homo sapiens) (Q9Y6Q9 whole entry, looked up, the tested form may be a part): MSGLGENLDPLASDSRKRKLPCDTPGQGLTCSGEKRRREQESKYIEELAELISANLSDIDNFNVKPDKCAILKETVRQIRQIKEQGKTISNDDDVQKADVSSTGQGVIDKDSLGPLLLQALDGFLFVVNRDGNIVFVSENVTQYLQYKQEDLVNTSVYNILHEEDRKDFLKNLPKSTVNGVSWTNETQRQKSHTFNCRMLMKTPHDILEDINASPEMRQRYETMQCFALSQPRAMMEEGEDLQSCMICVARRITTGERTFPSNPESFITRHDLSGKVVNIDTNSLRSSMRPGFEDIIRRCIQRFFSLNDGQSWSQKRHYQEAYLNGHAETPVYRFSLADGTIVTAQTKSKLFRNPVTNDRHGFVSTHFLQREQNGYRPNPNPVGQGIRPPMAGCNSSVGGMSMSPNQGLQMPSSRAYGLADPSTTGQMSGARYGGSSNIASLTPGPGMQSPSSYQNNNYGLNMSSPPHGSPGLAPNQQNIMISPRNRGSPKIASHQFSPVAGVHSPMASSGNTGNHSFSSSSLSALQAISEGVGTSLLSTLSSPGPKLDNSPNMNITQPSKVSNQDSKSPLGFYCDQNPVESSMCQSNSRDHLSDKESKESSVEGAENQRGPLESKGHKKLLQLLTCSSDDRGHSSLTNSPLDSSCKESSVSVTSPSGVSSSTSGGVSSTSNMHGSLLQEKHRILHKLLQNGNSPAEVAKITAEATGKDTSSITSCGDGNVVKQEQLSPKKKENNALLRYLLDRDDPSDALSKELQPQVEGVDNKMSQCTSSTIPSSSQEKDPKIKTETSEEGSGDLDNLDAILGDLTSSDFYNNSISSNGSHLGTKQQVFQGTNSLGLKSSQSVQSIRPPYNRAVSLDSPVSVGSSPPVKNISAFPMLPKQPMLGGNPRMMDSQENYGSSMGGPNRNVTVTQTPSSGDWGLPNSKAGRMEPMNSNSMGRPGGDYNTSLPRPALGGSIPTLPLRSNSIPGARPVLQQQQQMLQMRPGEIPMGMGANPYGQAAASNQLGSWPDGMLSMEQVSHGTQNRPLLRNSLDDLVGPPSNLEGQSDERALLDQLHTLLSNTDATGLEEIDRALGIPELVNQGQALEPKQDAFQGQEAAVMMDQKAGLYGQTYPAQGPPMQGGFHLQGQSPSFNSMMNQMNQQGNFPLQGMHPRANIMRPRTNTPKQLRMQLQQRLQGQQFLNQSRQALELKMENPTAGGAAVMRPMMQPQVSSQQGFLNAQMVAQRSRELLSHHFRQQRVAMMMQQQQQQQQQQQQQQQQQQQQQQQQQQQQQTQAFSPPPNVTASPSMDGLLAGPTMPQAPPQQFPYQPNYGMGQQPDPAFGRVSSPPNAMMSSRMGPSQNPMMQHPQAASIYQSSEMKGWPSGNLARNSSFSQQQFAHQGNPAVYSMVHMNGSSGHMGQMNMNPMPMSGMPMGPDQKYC

[3] = system: transactivating tegument protein VP16 (Human herpesvirus 1), Gal4-VP16 luciferase reporter; test: VP16 transactivation inhibitors, counter-screen for SRC3 inhibitor project, cell-based, luminescence, high throughput (AID 588794; in the data active = inhibition above about 30%); settings: mammalian cells, VP16-driven luciferase reporter luminescence; at 3.6 µM; stronger effect = higher value
[4] = target: Nuclear receptor coactivator 1 (Homo sapiens) (UniProt Q15788); test: SRC1 coactivator transcriptional activity inhibitors, confirmation, cell-based, luminescence, quadruplicate (AID 588820;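 active = mean inhibition above 46.68%, the untreated control wells mean plus 3 SD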;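 note: 0% = DMSO wells and 100% = gossypol 36 µM treated wells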); settings: HEK293 GAL4-SRC1 luciferase reporter, at 3.6 µM, stronger effect = higher value
[5] = VP16 transactivation inhibitors, counter-screen for SRC1 inhibitor project, cell-based, luminescence, high throughput (AID 588824; in the data active = inhibition above about 25%); settings: cell-based VP16 transactivation luciferase luminescence; at 3.6 µM; stronger effect = higher value
[6] = StAR promoter reporter inhibitors, counter-screen for LRH-1 inverse agonist project, cell-based, luminescence, high throughput (AID 651611; in the data active = inhibition above about 28%); settings: StAR promoter luciferase reporter counterscreen, at 3.6 µM, stronger effect = higher value
[7] = target: Nuclear receptor subfamily 5 group A member 2 (Homo sapiens) (UniProt O00482); test: LRH-1 (NR5A2) inverse agonists, retest, confirmation, cell-based, luminescence (AID 651613; in the data active = inhibition above about 42%;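 note: HEK293T cells co-transfected with LRH-1 and StAR promoter luciferase reporter; 0% = vehicle wells and 100% = parental cells lacking receptor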); settings: cell-based LRH-1 luciferase reporter, inverse agonism; at 3.6 µM; stronger effect = higher value
Chain of Nuclear receptor subfamily 5 group A member 2 (Homo sapiens) (O00482 whole entry, looked up): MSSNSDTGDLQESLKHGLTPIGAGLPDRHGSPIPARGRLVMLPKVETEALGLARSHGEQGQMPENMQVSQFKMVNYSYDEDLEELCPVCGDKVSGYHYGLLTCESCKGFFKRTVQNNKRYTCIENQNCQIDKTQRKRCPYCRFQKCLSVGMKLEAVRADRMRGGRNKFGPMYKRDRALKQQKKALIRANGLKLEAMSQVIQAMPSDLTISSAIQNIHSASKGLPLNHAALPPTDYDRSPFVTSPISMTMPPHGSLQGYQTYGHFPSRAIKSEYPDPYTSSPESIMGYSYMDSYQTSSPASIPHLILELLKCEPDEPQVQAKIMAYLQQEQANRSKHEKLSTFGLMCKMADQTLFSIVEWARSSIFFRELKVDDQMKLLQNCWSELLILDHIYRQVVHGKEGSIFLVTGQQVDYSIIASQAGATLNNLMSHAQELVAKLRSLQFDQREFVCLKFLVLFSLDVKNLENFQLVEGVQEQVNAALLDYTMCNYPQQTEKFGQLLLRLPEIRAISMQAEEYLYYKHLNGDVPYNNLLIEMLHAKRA

[8] = target: Steroidogenic factor 1 (Homo sapiens) (UniProt Q13285); test: SF1 (NR5A1) inverse agonists, counter-screen for LRH-1 inverse agonist project, cell-based, luminescence, high throughput (AID 651614; in the data active = inhibition above about 44%;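 note: cells cotransfected with StAR promoter reporter and SF1 expression vector; 0% = vehicle on cells with receptor and 100% = vehicle on cells lacking receptor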); settings: cell-based SF1 luciferase reporter, at 3.6 µM, stronger effect = higher value
Chain of Steroidogenic factor 1 (Homo sapiens) (Q13285 whole entry, looked up, the tested form may be a part): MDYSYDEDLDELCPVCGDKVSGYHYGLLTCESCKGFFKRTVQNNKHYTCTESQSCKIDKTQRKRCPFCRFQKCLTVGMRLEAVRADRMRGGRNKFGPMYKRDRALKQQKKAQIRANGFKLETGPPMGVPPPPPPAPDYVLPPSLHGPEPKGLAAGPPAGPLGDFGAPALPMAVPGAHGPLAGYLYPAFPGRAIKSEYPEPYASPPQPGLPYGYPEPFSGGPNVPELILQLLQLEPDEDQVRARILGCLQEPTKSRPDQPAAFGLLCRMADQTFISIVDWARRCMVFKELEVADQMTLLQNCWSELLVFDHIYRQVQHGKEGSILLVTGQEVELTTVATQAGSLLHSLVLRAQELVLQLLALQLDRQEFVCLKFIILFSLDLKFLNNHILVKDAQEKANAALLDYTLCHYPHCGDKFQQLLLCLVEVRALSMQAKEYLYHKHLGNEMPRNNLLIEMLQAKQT

[9] = VP16 transactivation reporter inhibitors, counter-screen for LRH-1 inverse agonist project, cell-based, luminescence, high throughput (AID 651615; in the data active = inhibition above about 33%); settings: Gal4-VP16 luciferase reporter cells, at 3.6 µM, stronger effect = higher value
[10] = system: transactivating tegument protein VP16 (Human herpesvirus 1); test: VP16 transactivation reporter inhibitors, counter-screen for SRC2 inhibitor project, cell-based, luminescence, single concentration (AID 652007; in the data active = inhibition above about 36%); settings: cell-based VP16 transactivation luciferase reporter, at 8.9 µM, stronger effect = higher value
[11] = target: Nuclear receptor coactivator 2 (Homo sapiens) (UniProt Q15596); test: SRC2 coactivator transcriptional activity inhibitors, confirmation, cell-based, luminescence, HEK293, triplicate (AID 652008;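 active = mean inhibition above 46.5%, the solvent-only control mean plus 3 SD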;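 note: 0% = DMSO-treated cells and 100% = Gossypol at 36 µM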); settings: HEK293 GAL4-SRC2 luciferase reporter, at 8.9 µM, stronger effect = higher value
Chain of Nuclear receptor coactivator 2 (Homo sapiens) (Q15596 whole entry, looked up, the tested form may be a part): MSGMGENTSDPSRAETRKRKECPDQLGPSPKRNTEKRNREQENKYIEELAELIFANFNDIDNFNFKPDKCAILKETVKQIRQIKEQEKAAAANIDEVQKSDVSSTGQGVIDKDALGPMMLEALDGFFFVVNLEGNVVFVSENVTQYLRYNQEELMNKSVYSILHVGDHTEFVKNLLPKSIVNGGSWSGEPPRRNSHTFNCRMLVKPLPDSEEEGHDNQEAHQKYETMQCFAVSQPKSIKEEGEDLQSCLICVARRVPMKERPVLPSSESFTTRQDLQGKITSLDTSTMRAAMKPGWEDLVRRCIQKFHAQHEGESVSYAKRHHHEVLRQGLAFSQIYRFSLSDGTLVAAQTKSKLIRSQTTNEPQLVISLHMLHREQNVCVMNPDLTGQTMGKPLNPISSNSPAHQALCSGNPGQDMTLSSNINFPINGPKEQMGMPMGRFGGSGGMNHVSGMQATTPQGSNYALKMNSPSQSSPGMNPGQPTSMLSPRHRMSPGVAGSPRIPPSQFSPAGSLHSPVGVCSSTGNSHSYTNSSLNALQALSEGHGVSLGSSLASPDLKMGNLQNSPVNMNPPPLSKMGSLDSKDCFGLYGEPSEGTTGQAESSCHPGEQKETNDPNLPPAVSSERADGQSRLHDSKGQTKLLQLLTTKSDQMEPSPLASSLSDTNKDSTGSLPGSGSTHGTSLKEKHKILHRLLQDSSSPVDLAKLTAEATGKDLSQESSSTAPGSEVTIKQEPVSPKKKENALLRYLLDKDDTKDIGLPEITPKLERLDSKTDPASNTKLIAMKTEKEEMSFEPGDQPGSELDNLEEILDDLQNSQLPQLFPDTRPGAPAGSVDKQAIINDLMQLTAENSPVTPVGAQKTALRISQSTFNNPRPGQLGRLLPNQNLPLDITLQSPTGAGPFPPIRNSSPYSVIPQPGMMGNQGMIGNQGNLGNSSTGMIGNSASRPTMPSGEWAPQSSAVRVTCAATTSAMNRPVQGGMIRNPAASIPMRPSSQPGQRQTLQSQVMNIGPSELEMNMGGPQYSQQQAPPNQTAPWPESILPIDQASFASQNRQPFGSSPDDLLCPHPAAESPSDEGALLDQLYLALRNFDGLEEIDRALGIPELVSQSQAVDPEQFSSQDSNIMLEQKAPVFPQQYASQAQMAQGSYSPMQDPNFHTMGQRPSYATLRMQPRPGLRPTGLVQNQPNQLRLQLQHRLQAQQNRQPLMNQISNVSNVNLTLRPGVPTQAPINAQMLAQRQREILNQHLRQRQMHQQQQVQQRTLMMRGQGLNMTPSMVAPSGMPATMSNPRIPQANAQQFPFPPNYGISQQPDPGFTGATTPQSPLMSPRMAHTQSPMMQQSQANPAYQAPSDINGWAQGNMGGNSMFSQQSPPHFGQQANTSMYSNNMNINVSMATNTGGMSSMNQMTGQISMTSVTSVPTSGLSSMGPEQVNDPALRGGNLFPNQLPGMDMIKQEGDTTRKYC

Measured: inhibition

CCN(CC(=O)Nc1c(F)cccc1F)C(=O)CCc1ccc(OC)cc1
inactive: [1] 6.49%

CCc1nnc(NC(=O)c2sc3nc4c(cc3c2N)CCCCCC4)s1
inactive: [1] 16.3%

Nc1ccc(C(=O)N/N=C\c2cc(N=Nc3cccc4ccccc34)ccc2O)cc1
active: [5] 31.8%
inactive: [1] 15.1% | [2] 15.1% | [3] 17.7% | [4] 14.5%

COc1cccc(N2CCN(c3ncnc4c3[nH]c3ccc(F)cc34)CC2C)c1 (stereo not drawn)
active: [1] 26.7% | [2] 95.2% | [3] 93.4% | [4] 86.7% | [5] 91.8% | [6] 93.4% | [7] 108% | [8] 97.8% | [9] 97.2% | [10] 95.4% | [11] 99.5%

COc1ccc(-c2csc(NC(=O)c3ccccc3NS(=O)(=O)c3ccc(F)c(F)c3)n2)cc1
active: [2] 69.3% | [3] 71.4% | [4] 55% | [5] 81.9%
inactive: [1] -5.29%

COC(=O)c1cc(C)nc2c1C(=O)C(=O)C=C2N1CCOCC1
active: [1] 40% | [2] 69.5% | [3] 54.7% | [5] 52.3% | [10] 54.2% | [11] 99.2%
inactive: [4] -43.5%

CCN(CC)S(=O)(=O)c1ccc(N/N=C/c2ccc(O)cc2O)nc1
active: [1] 35% | [2] 68.3% | [3] 67.3% | [4] 63.5% | [5] 58.3%

Cc1ccc(C(C)C)c(OCc2ccc(C(=O)N/N=C/c3cccc(O)c3O)cc2)c1
active: [2] 56.2% | [3] 32.4% | [5] 27.9% | [11] 83.9%
inactive: [1] -4.31% | [4] 40.4% | [10] 34.8%

CCn1nc([N+](=O)[O-])c(C(C#N)c2nc3cc(C(F)(F)F)ccc3s2)c(Cl)c1=O (stereo not drawn)
inactive: [2] 10.4% | [3] 12.3%
active: [1] 67.1%

COc1ccc(S(=O)(=O)/N=C2\C=C(Nc3ccc(O)cc3)C(=O)c3ccccc32)cc1
active: [1] 63.2% | [2] 94.1% | [3] 92.8% | [4] 85% | [5] 90.8% | [6] 92% | [7] 107% | [8] 96.7% | [9] 97.2% | [10] 67% | [11] 73%

Nc1ccc2c(c1)C(=O)C(=O)c1ccccc1-2
active: [1] 36.4% | [2] 96.7% | [3] 95.3% | [4] 87% | [5] 93% | [6] 98.5% | [7] 110% | [8] 98.9% | [9] 99.1% | [10] 97% | [11] 98.8%

O=C1C(Nc2ccccc2)=C/C(=N/S(=O)(=O)c2cccs2)c2ccccc21
inactive: [4] 44.6%
active: [1] 35.5% | [2] 79.7% | [3] 59.4% | [5] 75.7%

CC(C)S(=O)(=O)c1csc(NC(=O)Nc2cccc([N+](=O)[O-])c2)c1Cl
inactive: [1] -58.5%

CC1=Nc2ccccc2/C1=C/c1sc(=N)n(-c2nccs2)c1O
active: [1] 40.4%

COc1ccc(/C=N/NC(=S)Nc2ccccc2[N+](=O)[O-])cc1O
inactive: [2] -21.4% | [3] -47% | [4] -91.8% | [5] -70%
active: [1] 43.4%

CCC(=O)Nc1nc(C)c(-c2csc(Nc3cccc(O)c3)n2)s1
inactive: [1] 20% | [2] 16.5%
active: [3] 47.6%

Cc1cc([N+](=O)[O-])ccc1-c1ccc(C2Nc3ccccc3C(=O)N2O)o1 (stereo not drawn)
inactive: [1] 25% | [2] 23.6% | [3] 1.31%

COc1cccc2c1C(=O)c1c(O)c3c(c(O)c1C2=O)C[C@@](O)(C(=O)CO)C[C@@H]3O[C@H]1C[C@H](N)[C@H](O)[C@H](C)O1
active: [1] 36.3% | [2] 49.7% | [3] 87.7%
